Screens as filed in PubChem BioAssay.
Pf growth 48h: inhibits P. falciparum growth in the first generation, 48 h; P. falciparum luciferase growth in erythrocytes, 48 h; Potency, µM (highest dose often 28.7 µM), for the others: at the highest dose activity change, negative = inhibition, hits mostly inhibitors; actives 5.9% (n = 310,000); AID 504832; also: potency is read from the fitted curve at half-maximal effect; % is scaled to controls: 0 for no effect and ±100 for the full control effect
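Luciferase-expressing parasites in RBCs, 2% Hct / 0.1% parasitemia final; RPMI 1640 + 0.5% Albumax; 37 C, 5% CO2, one generation; luminescence read-out, lower signal = inhibition.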
Pf growth 96h: P. falciparum growth inhibition at 96 hour, primary screen for plastid delayed-death inhibitors | P. falciparum luciferase reporter growth, 96 h | actives 6.9% (n = 320,000) | Potency, µM (top dose mostly 28.7 µM), for the others: at the highest dose activity change, negative = inhibition, actives largely listed as inhibitors; also: potency is read from the fitted curve at half-maximal effect; % is scaled to controls: 0 for no effect and ±100 for the full control effect
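Erythrocytes infected with luciferase-expressing P. falciparum were dispensed at 2% hematocrit and 0.05% parasitemia (final), then incubated with compounds 96 hours at 37 C in 5% CO2. Luminescence after detection reagent addition reported growth.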
Shiga toxin inh: Shiga toxin inhibition | inhibition, % at 38.7 µM | actives 9.2% (n = 290,000) | Vero cells, Shiga toxin protein synthesis inhibition reporter; in the data active = inhibition mostly above about 28%, no sharp cut-off; inactive = mostly below about 43%; also: 0% is about no effect
CHX counter: counter-screen for Shiga toxin inhibitors: cycloheximide protein synthesis inhibition; cell reporter, cycloheximide protein synthesis inhibition counterscreen; actives 12% (n = 300,000); max response, %; in the data active = max response mostly above about 13%, no sharp cut-off; inactive = mostly below about 14%; also: read at 38.3 µM for the half of the compounds with a filed dose; 0% is about no effect
An asterisk follows results filed as active; ? = inconclusive; . = not tested or not shown. In the library only some 21% were active in any assay of this set; here they are far more common. Unless noted, calls follow the shape of the dose curve; as a rule, active = well fitted inhibition curve with a large enough effect; inconclusive = small, poorly fitted or top-dose-only effect, or another doubt; inactive = no such curve, though single readings can be large or run the other way.

SMILES | Pf growth 48h | Pf growth 96h | Shiga toxin inh | CHX counter
COC(=O)c1ccccc1NC(=O)c1ccc(-c2cccc(Cl)c2)o1 | . | 41% | -14 | -3
Cc1ccc(NC(=O)CSCC(=O)NNC(=O)c2ccoc2C)cc1 | 3% | 33% | . | .
COc1ccc(C2CC(c3cccs3)=NN2S(C)(=O)=O)cc1OC (stereo not given) | -10% | 6% | 28 | -1
CN1CCCC(CC2c3ccccc3Sc3ccccc32)C1 (stereo not given) | 9.3µM* | ? | . | .
CC(Sc1nnnn1-c1ccc(Cl)cc1)C(=O)NCC(=O)Nc1ccc(F)c(F)c1F (stereo not given) | -17% | 22% | 12 | 11
COc1ccc(CCC(=O)Nc2ccc(S(=O)(=O)N3CCOCC3)cc2)cc1 | -18% | 231% | 2 | 5
COc1cc(N2CCCC2)c(OC)cc1/C=C(/C#N)c1ccc(F)cc1 | 10µM* | -26% | 12 | -1
CC[n+]1ccc(C[n+]2ccccc2)c2ccccc21 | ? | -22% | 1 | -5
COc1ccc(NC(=O)CC2Oc3ccccc3NC2=O)c(OC)c1 (stereo not given) | -12% | 39% | -5 | 1
CN(C)S(=O)(=O)c1ccc(C(=O)Nc2ccc(CCC(=O)N3CCCC3)cc2)cc1 | ? | -2% | -4 | -2
CCOC(=O)C1=C(C)N=C2SCCC(=O)N2[C@@H]1c1cccs1 | 10µM* | 6% | -5 | -2
CC(NC(=O)CN(C)S(=O)(=O)c1cccc2nsnc12)c1ccccc1 (stereo not given) | -8% | ? | -11 | -3
CSc1nc2ccccc2s1 | -1% | -15% | 4 | 0
COc1ccc([N+](=O)[O-])cc1NC(=O)C(C)OC(=O)CC1CCCC1 (stereo not given) | ? | -43% | . | .
CCCCCC1CC(CC(C)C(=O)Nc2nncs2)C(=O)O1 (stereo not given) | ? | ? | -8 | -2
O=C1CSC(c2cn(-c3ccccc3)nc2-c2cc3ccccc3o2)N1Cc1ccccc1 (stereo not given) | . | 4.1µM* | -11 | 16
COc1ccc(CN2C3CCCC2CC(NC(=O)Nc2cccc(C)c2)C3)cc1 (stereo not given) | 7.4µM* | 42% | -13 | -3
COc1ccc(CN(C)C(=O)CCc2ccc(S(=O)(=O)N3CCCCCC3)cc2)c(OC)c1 | 13µM* | ? | . | .
COc1ccccc1/C=C1/SC(=O)N(CCC(=O)Nc2ccc(S(=O)(=O)Nc3nccs3)cc2)C1=O | -21% | 13µM* | -12 | -2
COc1ccc(/C=N/NS(=O)(=O)c2ccc(C)cc2)cc1 | 35% | 3.3µM* | -2 | 1
Cc1cccc(NC(=O)CSc2nc3ccccc3o2)c1 | 266% | 293% | 119* | 38*
CCc1nnc(N/N=C/c2c(F)cccc2Cl)n1N | 45% | -25% | 10 | 4
Nc1ccc(NC(=O)Nc2ccc(N)cc2)cc1 | 32% | 81% | 29* | 17*
CC(=N\Nc1ccccc1)/C(=N/O)C(=O)Nc1ccccc1 | 25% | 62% | -17 | -2
O=C(COC(=O)/C=C/c1cccc(Cl)c1)NC1CCCC1 | 13% | -21% | . | .
SMILES | Pf growth 48h | Pf growth 96h | Shiga toxin inh | CHX counter
COCc1nc(-c2ccc(-c3ccc(C)cc3)nc2OC)no1 | 58% | ? | 116* | 33*
Cc1nn(Cc2noc(C(=O)NCc3ccccn3)n2)c(C)c1Br | 17% | 49% | -3 | -13
CN(C)c1ccc(C=Nc2ccccc2C(N)=O)cc1 | 12% | 30% | 39 | 26*
O=C(CN1C(=O)c2ccccc2S1(=O)=O)NCc1cccs1 | 25% | 54% | -15 | 8
CC(=O)c1ccc(NC(=O)[C@@H]2CCCN2C(=O)OC(C)(C)C)cc1 | 58% | 62% | 87* | 51*
OC[C@H]1NC[C@@H](O)[C@@H](O)[C@@H]1O | . | . | 7 | -6
CN1CCN(C(=O)c2cccc(NS(=O)(=O)c3ccc(Br)cc3)c2)CC1 | -10% | 2% | . | .
CCOC(=O)CNC(=O)CNC(=O)c1ccc(OC(C)C)cc1 | 35% | 37% | 37 | 24*
CN(Cc1ccc(-n2cccn2)cc1)Cc1nc(-c2cnccn2)no1 | 21% | 12% | -3 | 2
COc1ccc(C(=O)N2CCc3ccccc32)cc1 | 11% | -29% | 46* | 30*
Cc1ccc(S(=O)(=O)N/N=c2\oc3ccccc3cc2C(=O)Nc2cccc(C)c2)cc1 | -8% | 31% | 71* | 62*
O=C(NCc1ccc2c(c1)OCO2)C1CC(=O)N(CCc2ccc(Cl)cc2)C1 (stereo not given) | -2% | 0% | 9 | -3
COc1ccc(C2C(C(C)=O)=C(C)Nc3ncnn32)cc1 (stereo not given) | 0% | ? | -7 | -3
CC(C)(C)c1ccc(CN(Cc2ccccc2)C(c2ccccn2)c2nnnn2C(C)(C)C)cc1 (stereo not given) | 1.7µM* | . | 14 | -2
CC(C)(C)n1nnnc1C(c1ccc(F)cc1)N(Cc1ccc(F)cc1)Cc1ccco1 (stereo not given) | ? | -16% | 21 | 16*
Cc1ccc(CCSc2ccc(F)cc2)cn1 | 22% | ? | 64* | 15*
COc1ccc(CNC(=O)CN(C(=O)c2csnn2)c2cccc(C(C)=O)c2)cc1 | 2% | ? | -3 | -3
Cc1ccc(C)c(S(=O)(=O)NCCN2CCOCC2)c1 | 10% | 38% | 0 | -1
O=C(NC12CC3CC(CC(C3)C1)C2)c1ccc([N+](=O)[O-])o1 | 5.2µM* | ? | 15 | 11*
CC(=O)C1=C(c2cccc([N+](=O)[O-])c2)N(C(C)=O)n2c(C)nnc2S1 | ? | ? | 12 | 18*
NC(=O)C1CCN(S(=O)(=O)c2ccccc2[N+](=O)[O-])CC1 | 0% | ? | -15 | -3
COc1ccc(/C=C/C(=O)Nc2ccc(S(=O)(=O)N3CCOCC3)cc2)c(OC)c1 | 9.3µM* | 9.3µM* | . | .
Cc1ccc(Cl)cc1NC(=O)Cn1cc2c(n1)CCCC2 | . | 2.1µM* | -17 | -6
Cc1nn(-c2ccc(Cl)cc2Cl)c(=O)c2ccccc12 | -19% | 388% | -3 | 4
CCc1ccc(OCCOCC(O)CNC2CCCC2)cc1 (stereo not given) | ? | 0% | -7 | -1
SMILES | Pf growth 48h | Pf growth 96h | Shiga toxin inh | CHX counter
O=c1c2ccccc2nc(COc2ccccc2)n1/N=C/c1ccc(O)c(O)c1 | ? | ? | 19 | 25*
Cc1ccccc1C(=O)Nc1ccc(N2CCOCC2)nc1 | 68% | 128% | 58* | 30*
O=C(Nc1nc2c(Cl)c(Cl)ccc2s1)C1CC1 | 15% | 31% | 28* | 25*
Cc1nn(C)cc1C(C(=O)NC1CCCCC1)N(Cc1ccc(F)cc1)C(=O)c1cnccn1 (stereo not given) | 0% | ? | -18 | -3
CC(C)NC(=O)CSc1nnc(CNC(=O)OC(C)(C)C)n1C | 1.9µM* | 40% | 2 | 12
COc1cc2[nH]c(C(=O)N(C)Cc3ccccc3)cc2c(OC)c1OC | ? | ? | -6 | 1
CNC(=O)COc1coc(CN2CCN(c3ccccc3OC)CC2)cc1=O | 7% | ? | -4 | -1
CC(C)[C@H](NC(=O)c1ccccc1)C(=O)OCC(=O)N1CCCc2ccccc21 | -2% | -17% | 23 | 5
